Results taken from PubChem BioAssay (Tox21).
Results filed as inconclusive are left out. Active and inactive are the calls of the source. Unless noted, calls come from the whole dose curve; as a rule, active = well fitted curve in the direction sought with a large enough effect in the repeat runs; inconclusive = weak or mixed curves; inactive = no such curve, though single readings can be large; an effect the other way counts as inactive or inconclusive.

What was measured:
[1] = qHTS assay to identify small molecule antagonists of the thyroid receptor (TR) signaling pathway (AID 743065); note: series mostly up to about 70 µM; nearly all actives have a fitted effect of over 55% in size
Procedure, shortened: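 GH3.TRE-Luc rat pituitary cells carrying two TR response elements driving luciferase were plated for 4 h, given compound plus 1 nM T3 (final), and incubated 23.5 h at 37 C. ONE-Glo luminescence measured reporter inhibition; CellTiter-Fluor fluorescence tracked cytotoxicity.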

[2] = system: thyroid hormone receptor (rat, GH3 cells); experiment: qHTS assay to identify small molecule agonists of the thyroid receptor (TR) signaling pathway (AID 743066; calls by dose curve; note: potency is the fitted concentration of half-maximal effect)
[3] = qHTS assay to identify small molecule antagonists of the estrogen receptor alpha (ER-alpha) signaling pathway - cell viability counter screen (AID 743074; calls by dose curve;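 note: HEK293 cells carrying ER-alpha-UAS-bla reporter stimulated with 17beta-estradiol; nearly all actives have a fitted effect of over 45% in size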)
[4] = qHTS assay to identify small molecule antagonists of the estrogen receptor alpha (ER-alpha) signaling pathway using the BG1 cell line - cell viability counter screen (AID 743081);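 note: compound given together with 17beta-estradiol as the ER stimulus; series mostly up to about 70 µM; nearly all actives have a fitted effect of over 45% in size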
[5] = biological target: Aromatase (Homo sapiens) (UniProt P11511); experiment: qHTS assay to identify aromatase inhibitors (AID 743083); note: series mostly up to about 70 µM; nearly all actives have a fitted effect of over 55% in size
[6] = qHTS assay to identify aromatase inhibitors - cell viability counter screen (AID 743084);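 note: cells stimulated with testosterone during compound exposure; nearly all actives have a fitted effect of over 55% in size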; note: potency is the fitted concentration of half-maximal effect
[7] = biological target: Estrogen receptor (Homo sapiens) (UniProt P03372); experiment: qHTS assay to identify small molecule antagonists of the estrogen receptor alpha (ER-alpha) signaling pathway (AID 743069; active = well fitted curve in the direction sought with a large enough effect in the signal ratio in the repeat runs, not every such curve was filed as active; the % refers to the signal ratio)
Procedure, shortened: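 A 17beta-estradiol challenge was applied right after compound transfer to ER-alpha-UAS-bla HEK293 cells previously kept in charcoal-stripped serum. Plates stood 18 hr at 37C and 5% CO2; fluorescence was read following 2 hr FRET substrate loading at room temperature.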

[8] = biological target: Estrogen receptor (Homo sapiens) (UniProt P03372); experiment: qHTS assay to identify small molecule agonists of the estrogen receptor alpha (ER-alpha) signaling pathway (AID 743075; calls by dose curve;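 note: HEK293 GripTite cells with ER-alpha and UAS-driven beta-lactamase reporter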)
[9] = biological target: Estrogen receptor (Homo sapiens) (UniProt P03372); experiment: qHTS assay to identify small molecule agonists of the estrogen receptor alpha (ER-alpha) signaling pathway using the BG1 cell line (AID 743079); note: nearly all actives have a fitted effect of over 20% in size; note: potency is the fitted concentration of half-maximal effect
[10] = qHTS assay to identify small molecule antagonists of the estrogen receptor alpha (ER-alpha) signaling pathway using the BG1 cell line (AID 743080; calls by dose curve;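 note: BG1 cells stimulated with 17beta-estradiol alongside compound; series mostly up to about 70 µM; nearly all actives have a fitted effect of over 25% in size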)
Procedure, shortened: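 Luciferase inhibition measured with ONE-Glo after 30 min at RT in BG1Luc4E2 cells given test compounds and 17beta-estradiol for 21.5 h at 37 C; CellTiter-Fluor viability read in the same wells beforehand.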
% is set by controls: 0 for no effect and ±100 for the full control effect.

Estrogen receptor (Homo sapiens), sequence (P03372 whole entry, looked up): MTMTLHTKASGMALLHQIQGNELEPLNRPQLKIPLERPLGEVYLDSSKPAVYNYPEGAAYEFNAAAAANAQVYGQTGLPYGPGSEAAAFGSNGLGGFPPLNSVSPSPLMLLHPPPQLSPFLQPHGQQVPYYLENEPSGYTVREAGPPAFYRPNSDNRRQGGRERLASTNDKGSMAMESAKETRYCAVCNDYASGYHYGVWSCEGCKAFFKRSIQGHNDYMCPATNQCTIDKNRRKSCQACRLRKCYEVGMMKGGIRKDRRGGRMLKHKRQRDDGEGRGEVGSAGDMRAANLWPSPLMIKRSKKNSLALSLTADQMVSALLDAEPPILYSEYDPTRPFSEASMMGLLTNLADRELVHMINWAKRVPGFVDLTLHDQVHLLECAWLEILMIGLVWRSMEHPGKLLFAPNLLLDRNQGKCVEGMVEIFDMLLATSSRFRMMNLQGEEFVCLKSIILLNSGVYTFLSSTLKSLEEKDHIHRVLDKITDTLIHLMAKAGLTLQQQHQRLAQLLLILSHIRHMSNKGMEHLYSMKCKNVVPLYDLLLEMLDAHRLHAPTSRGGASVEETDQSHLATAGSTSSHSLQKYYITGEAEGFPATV
Aromatase (Homo sapiens), sequence (P11511 whole entry, looked up): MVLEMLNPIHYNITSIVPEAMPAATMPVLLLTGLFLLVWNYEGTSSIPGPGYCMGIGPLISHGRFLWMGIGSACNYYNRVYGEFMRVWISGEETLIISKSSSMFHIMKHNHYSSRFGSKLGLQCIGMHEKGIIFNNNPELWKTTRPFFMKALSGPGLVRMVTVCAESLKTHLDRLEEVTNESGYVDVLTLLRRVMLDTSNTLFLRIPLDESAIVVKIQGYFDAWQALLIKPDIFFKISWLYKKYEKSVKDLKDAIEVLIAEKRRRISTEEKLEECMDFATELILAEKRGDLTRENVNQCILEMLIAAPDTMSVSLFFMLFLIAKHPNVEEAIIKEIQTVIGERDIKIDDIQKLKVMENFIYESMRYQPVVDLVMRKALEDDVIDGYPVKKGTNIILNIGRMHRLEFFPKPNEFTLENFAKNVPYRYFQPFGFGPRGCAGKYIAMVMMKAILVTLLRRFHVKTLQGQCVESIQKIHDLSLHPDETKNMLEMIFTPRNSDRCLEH

C[C@H]1O[C@H](O[C@H]2[C@H](O)[C@@H](O)[C@@H](O[C@H]3[C@H](O)[C@@H](O)[C@H](O)O[C@@H]3CO)O[C@@H]2CO)[C@H](O)[C@@H](O)[C@@H]1N[C@H]1C=C(CO)[C@@H](O)[C@H](O)[C@H]1O
inactive: Potency [1] | Potency [2] | Potency [3] | outcome [4] | outcome [5] | Potency [6]

Cc1cc(O)c2c(c1)C(=O)c1cccc(O)c1C2=O
inactive: Potency [1] | Potency [2] | Potency [7] | Potency [3] | Potency [8] | Potency [9] | outcome [10] | outcome [5] | Potency [6]

CCCCOC(=O)[C@@H](C)Oc1ccc(Oc2ccc(C(F)(F)F)cn2)cc1
inactive: Potency [1] | Potency [2] | Potency [3] | Potency [8] | outcome [10] | outcome [4] | Potency [6]
active: Potency [9] 61.5 µM

CN[C@@H]1[C@@H](O)[C@@H](O[C@@H]2[C@H](O)[C@H](O[C@H]3OC(CN)=CC[C@H]3N)[C@@H](N)C[C@H]2N)OCC1(C)O (stereo partly specified)
inactive: Potency [1] | Potency [2] | Potency [3] | outcome [4] | outcome [5] | Potency [6]

C=CCOCC(CO)(COCC=C)COCC=C
inactive: Potency [1] | Potency [2] | Potency [7] | Potency [8] | Potency [9] | outcome [10] | outcome [4] | outcome [5] | Potency [6]

OCCCCCCCl
inactive: Potency [1] | Potency [2] | Potency [7] | Potency [3] | Potency [8] | outcome [10] | outcome [4] | outcome [5] | Potency [6]

CC(=O)OCC(=O)[C@@]1(O)[C@H](OC(C)=O)C[C@H]2[C@@H]3CCC4=CC(=O)C=C[C@]4(C)[C@@]3(F)[C@@H](O)C[C@@]21C
inactive: Potency [1] | Potency [2] | Potency [3] | Potency [8] | outcome [4] | outcome [5] | Potency [6]

CCC(O)C(C)(C)C (stereo unspecified)
inactive: Potency [1] | Potency [2] | Potency [7] | Potency [3] | Potency [8] | outcome [10] | outcome [4] | outcome [5] | Potency [6]

C=CCOc1c(Br)cc(Br)cc1Br
inactive: Potency [1] | Potency [2] | Potency [7] | Potency [8] | Potency [9] | outcome [10] | outcome [4] | outcome [5] | Potency [6]

CCC(=O)OCCC(C)CCC=C(C)C (stereo unspecified)
inactive: Potency [1] | Potency [2] | Potency [3] | outcome [4] | outcome [5] | Potency [6]

CC(C)=CC(C)(C)C
inactive: Potency [1] | Potency [2] | Potency [3] | outcome [4]

CCOC(=O)CCCCCCCCC(=O)OCC
inactive: Potency [1] | Potency [2] | Potency [7] | Potency [3] | Potency [8] | outcome [10] | outcome [4] | outcome [5] | Potency [6]

O=C(O)c1ccccc1C(=O)OCc1ccccc1
inactive: Potency [1] | Potency [2] | Potency [7] | Potency [8] | Potency [9] | outcome [4] | outcome [5] | Potency [6]

C[N+](C)(C)CC(O)CCl (stereo unspecified)
inactive: Potency [1] | Potency [2] | Potency [7] | Potency [3] | Potency [8] | Potency [9] | outcome [4] | outcome [5] | Potency [6]

CC(=O)OC(C)(C)Cc1ccccc1
inactive: Potency [1] | Potency [2] | Potency [3] | outcome [4]

CC(C)CCC(=O)CCC(C)C
inactive: Potency [1] | Potency [2] | Potency [7] | Potency [8] | Potency [9] | outcome [10] | outcome [4] | outcome [5] | Potency [6]

O=C1c2ccccc2-c2ccccc21
inactive: Potency [1] | Potency [2] | Potency [3] | outcome [4] | outcome [5] | Potency [6]

COc1ccc(OC)c(NC(=O)CC(C)=O)c1
inactive: Potency [1] | Potency [2] | Potency [3] | outcome [4]

O=P(O)(O)OCC(O)CO (stereo unspecified)
inactive: Potency [1] | Potency [2] | Potency [7] | Potency [8] | Potency [9] | outcome [10] | outcome [4] | outcome [5] | Potency [6]

CC(=O)c1ccc2c(c1)CCCC2
inactive: Potency [1] | Potency [2] | Potency [7] | Potency [3] | outcome [10] | outcome [4] | outcome [5] | Potency [6]

CCC(C)(C)C1CCC(=O)CC1
inactive: Potency [1] | Potency [2] | Potency [7] | Potency [3] | Potency [8] | outcome [10] | outcome [4] | outcome [5] | Potency [6]

CCNC(=O)NCCCOc1cccc(CN2CCCCC2)c1
inactive: Potency [1] | Potency [2] | Potency [7] | Potency [8] | Potency [9] | outcome [10] | outcome [4] | outcome [5] | Potency [6]

CCC(C)(CCC(C)C)C(=O)[O-].CCC(C)(CCC(C)C)C(=O)[O-].[Zn+2] (stereo unspecified)
inactive: Potency [1] | Potency [2] | Potency [3] | outcome [4]

C=CCOC(=O)c1ccc(C(=O)OCC=C)c(C(=O)OCC=C)c1
inactive: Potency [1] | Potency [2] | Potency [7] | Potency [8] | Potency [9] | outcome [10] | outcome [4] | outcome [5] | Potency [6]

CC(=O)c1ccc(OCC(=O)N2CCCCC2)cc1
active: Potency [9] 18.8 µM
inactive: Potency [1] | Potency [2] | Potency [7] | Potency [3] | Potency [8] | outcome [5] | Potency [6]

C=CCCCCCCCCCCC
inactive: activity, negative = inhibition [1] 8.56% [at 8.44 µM] | activation [2] -1.31% [at 8.08 µM] | activity, negative = inhibition [7] -5.51% [at 6.71 µM] | activation [8] -3.33% [at 6.71 µM] | activation [9] -5.04% [at 8.47 µM] | activity change, negative = inhibition [10] -1.81% [at 8.47 µM] | activity change, negative = cytotoxicity [4] 2.93% [at 8.47 µM] | activity, negative = inhibition [5] 6.54% [at 8.47 µM] | activity change, negative = cytotoxicity [6] 2.95% [at 8.47 µM]

Nc1cc(S(=O)(=O)O)ccc1S(=O)(=O)O
inactive: Potency [1] | Potency [2] | Potency [3] | outcome [4] | outcome [5] | Potency [6]

Cc1ccccc1C(=O)N1CC/C(=N\OS(=O)(=O)O)c2ccc(Cl)cc21
inactive: Potency [1] | Potency [2] | Potency [7] | Potency [8] | Potency [9] | outcome [10] | outcome [4] | outcome [5] | Potency [6]

O=C(O)CCNC(=O)c1ccccc1
active: Potency [2] 11.9 µM
inactive: Potency [1] | Potency [7] | Potency [3] | Potency [8] | outcome [10] | outcome [4] | outcome [5] | Potency [6]

FC(F)(F)c1ccc(Cl)cc1Cl
inactive: Potency [1] | Potency [2] | Potency [3] | outcome [4] | outcome [5] | Potency [6]

CC1=NN(c2ccc(S(=O)(=O)O)cc2)C(=O)C1N=Nc1ccccc1 (stereo unspecified)
inactive: Potency [1] | Potency [2] | Potency [7] | Potency [3] | Potency [8] | Potency [9] | outcome [10] | outcome [5]
active: Potency [6] 54.5 µM

COc1cc(C=O)ccc1OC(=O)C(C)C
inactive: Potency [1] | Potency [2] | Potency [3] | outcome [4] | outcome [5] | Potency [6]
